In PubChem BioAssay AID485364 (National Center for Advancing Translational Sciences (NCATS), 2010):
Out of some 360,000 compounds screened, about 11,000 (3.1%) were called active. Not shown: some 4% with an inconclusive outcome. The full list was thinned out, with actives kept by preference. A number with no mark means an inactive call. The call rests on the fitted dose curve; in most records, active means well fitted inhibition curve with a large enough effect; inconclusive means small, poorly fitted or top-dose-only effect; inactive means no such curve, though single readings can be large or run the other way.

Each compound was assayed against Schistosoma mansoni thioredoxin glutathione reductase (TGR) (UniProt Q962Y6) (assay: qHTS Assay for the Inhibitors of Schistosoma Mansoni Peroxiredoxins). Conditions: purified TGR, DTNB reduction, TNB absorbance 405 nm; series mostly up to 114 µM; activity change, negative = inhibition: at the top concentration.
Outline: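 TGR 20 nM + NADPH 100 uM (dispensed conc.), cpd preinc 15 min RT; start with NADPH (500 uM addition) then DTNB (15 mM addition). Kinetic TNB absorbance, 405 nm filter. Four-parameter Hill fit across titration.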
Further: nearly all actives have a fitted effect of over 60% in size.
On the % scale 0 is the no-effect control and ±100 the full control effect; potency means the concentration at half of the fitted maximal effect.

Structure (SMILES)	Potency	activity change, negative = inhibition
CCOC(=O)c1c(NC(=O)c2cc(-c3ccc(Cl)cc3)on2)sc2c1CCCC2	–	-7.21%
Cc1nnc(NC(=O)c2ccc3nccnc3c2)s1	–	-3.57%
Nc1nc(Sc2ncccc2[N+](=O)[O-])n[nH]1	–	2.21%
Cc1c(-c2ccccc2)nc(N)c(C#N)c1-c1cccs1	–	3.35%
CCNC(=O)Cn1nc(C)n2c(cc3c(OC)cccc32)c1=O	inactive	–
O=c1/c(=C/c2ccc(CNS(=O)(=O)c3ccccc3)o2)sc2n1CCN=2	25.1 µM (active)	–
Cc1cc(C)c2nc(N(CCN(C)C)C(=O)/C=C/c3cccs3)sc2c1	–	-18%
C/C(CCC(=O)OC[C@H]1O[C@H](C#Cc2ccccc2)C=C[C@@H]1Oc1ccc(C)cc1)=N\OC[C@@H](O)[C@H]1O[C@@H]2OC(C)(C)O[C@@H]2[C@H]1O	2.51 µM (active)	–
CCOC(=O)NNC(=O)c1ccc(Cl)cc1	–	9.66%
COc1ccc(-c2csc3ncnc(N4CCN(S(=O)(=O)c5ccccc5C#N)CC4)c23)cc1	–	-8.78%
Cc1nccc(-c2ccc(-n3c(C)ccc3C)cc2)n1	39.8 µM (active)	–
COc1ccccc1NC(=O)/C=C/C(N)=O	2.82 µM (active)	–
O=C(NCc1ccc2c(c1)CCN2C(=O)c1ccccc1)Nc1cc(F)ccc1F	–	-1.99%
Cc1ccccc1-c1nc(CS(=O)(=O)CC(=O)N2CCc3ccccc3C2)c(C)o1	3.55 µM (active)	–
Cc1ccc(S(=O)(=O)N2CCC(C(=O)Nc3cc(C)ccc3C)CC2)cc1	–	21.4%
CCCCC1=CC2=CC(=O)C(C)(OC(=O)CC)C(=O)C2=CN1CCCOC(C)C (configuration not stated)	–	-25.2%
CC(NC(=O)CSc1nc2c(cc1C#N)CN(C)CC2)c1ccccc1 (configuration not stated)	–	0%
Nc1nc(SCC(=O)Nc2ccc(Cl)c([N+](=O)[O-])c2)n[nH]1	–	-2.15%
CCc1ccc(CN(C)Cc2nc(Cc3ccccc3)no2)nc1	–	-21.7%
Cc1cccc(NC(=O)c2ccc(COc3ccccc3[N+](=O)[O-])o2)n1	–	-4.93%
Cc1ccc(C)c(NC(CC(=O)c2ccccc2)C(=O)OCC(=O)c2cccs2)c1 (configuration not stated)	12.6 µM (active)	–
O=C(/C=C/c1ccco1)NC(=S)N1CCCCC1	25.1 µM (active)	–
CC1=C(c2ccc(F)cc2)S(=O)(=O)N=C1N1CCC(C(=O)NCCc2ccccc2C)CC1	–	-1.75%
CCOc1ccc(CCNC(=O)CN(c2ccc(C)cc2)S(=O)(=O)N(C)C)cc1OCC	–	5.27%
CCOc1ccccc1CNCc1c(C(=O)O)c(C)n(Cc2ccc(C)cc2)c1C	–	-3.22%

Structure (SMILES)	Potency	activity change, negative = inhibition
COc1ccc(CNC(=O)COC(=O)/C=C/c2ccc(S(=O)(=O)N3CCOCC3)cc2)cc1	–	4.4%
Cc1cc(C)c(NC(=O)CSc2nc3nccnc3c(=O)n2CCc2c[nH]c3ccccc23)c(C)c1	–	-4.93%
COc1ccccc1C(CNC(=O)c1cccc(S(=O)(=O)Nc2ccc(F)cc2)c1)N(C)C (configuration not stated)	–	-7.49%
CC1CC(C)CN(CC(=O)Nc2ccc(S(N)(=O)=O)cc2)C1 (configuration not stated)	–	-6.12%
COc1c(O)cc2oc(-c3ccc(O)c(O)c3)cc(=O)c2c1O	39.8 µM (active)	–
Cc1ccc(CNC(=O)CCS(=O)(=O)c2ccc3c(c2)CC(C)N3C(=O)C2CC2)o1 (configuration not stated)	44.7 µM (active)	–
COc1ccccc1CNc1nc2ccc(Cl)cc2n2cnnc12	–	-0.742%
Oc1c(Cl)cc(Cl)cc1/C=N/c1ncn[nH]1	20 µM (active)	–
Cc1cccc2sc(N(CCCN(C)C)C(=O)CCS(=O)(=O)c3ccccc3)nc12	10 µM (active)	–
Cc1ccc2sc(N(CCN(C)C)C(=O)/C=C/c3cccs3)nc2c1C	–	2.08%
O=[N+]([O-])c1ccccc1NCc1ccc(Cl)cc1	–	-16.6%
Cc1ccc(-n2nnnc2CNC(=O)c2ccccc2C)cc1C	–	13%
Cc1ccc(N2CC(NC(=O)Cc3cccs3)CC2=O)cc1 (configuration not stated)	–	-1.46%
NS(=O)(=O)c1ccc(NC(=O)COC(=O)c2ccco2)cc1	–	-0.38%
O=C(NC1CCCCC1)c1ccc(Cn2c(SCc3ccccc3)nc3cccnc32)cc1	–	3.32%
CC(=O)c1ccc(NC(=O)COc2ccccc2-c2nc(-c3ccccc3)no2)cc1	–	-3.59%
CCOC(=O)C(NC(=O)CC(C)C)(Nc1sc2c(c1C(N)=O)CCCC2)C(F)(F)F (configuration not stated)	–	-18.7%
CN(C)S(=O)(=O)c1ccc(C(=O)N(Cc2cccnc2)c2nc3c(F)cc(F)cc3s2)cc1	–	0.57%
CCCN1CCN(CCCNC(=O)Cn2nc(CC)n3c(cc4occc43)c2=O)CC1	–	-11.9%
COc1cccc(OCC(=O)NNC(=O)c2cnccn2)c1	–	3.38%
Cc1cccc(C(=O)Nc2ccc(-c3nc4ncccc4o3)cc2C)c1	–	14.9%
O=S(=O)(NCC1OCCc2ccccc21)c1ccccc1 (configuration not stated)	–	34.3%
Cc1ccsc1C1C(C#N)=C(N)OC2=C1C(=O)CC(C)(C)C2 (configuration not stated)	–	0.359%
CC1CCN(S(=O)(=O)c2ccc3c(c2)N(CC(=O)NCc2ccccc2Cl)C(=O)CO3)CC1	–	4.2%
Cc1[nH][nH]c(=O)c1C(c1ccc(-c2ccc(Cl)cc2)o1)c1c(C)[nH][nH]c1=O	25.1 µM (active)	–

Structure (SMILES)	Potency	activity change, negative = inhibition
COC/C=C/C1=CC2=CC(=O)C(C)(OC(=O)CCC(=O)OC)C(=O)C2=CO1 (configuration not stated)	3.98 µM (active)	–
COc1cc(Cl)c(NC(=O)CC(C)S(=O)(=O)c2cc3c(cc2C)NC(=O)CO3)c(OC)c1 (configuration not stated)	–	-4.41%
Cc1nc2sc(C)c(C)n2c(=O)c1S(=O)(=O)NCCc1ccc(Cl)cc1	–	0.289%
Cc1cc(OCC(=O)Nc2ncn[nH]2)c(C)c(C)c1Br	–	5.33%
CCOc1ccc2oc(=O)cc(CN3CCN(C(=O)c4ccc(F)cc4)CC3)c2c1	–	-23.7%
Cc1oc2ncnc(N3CCOCC3)c2c1C(=O)NCCc1ccccc1	–	0.044%
COc1ccc(Cl)cc1NC(=O)CCn1c(=O)c2cccn2c2ccccc21	–	-1.03%
CCc1ccc(N(CC)C(=O)CCn2cnc3onc(-c4ccc(F)cc4)c3c2=O)cc1	–	-0.879%
COC(=O)c1nc(NC(=O)c2ccc(C(C)(C)C)cc2)n[nH]1	–	3.65%
CC(C)Oc1ccc(CNC(=O)C2CCN(c3nc4ccccc4n(C)c3=O)CC2)cc1	–	1.86%
O=C(NCC(c1ccc2c(c1)OCO2)N1CCN(c2ccccc2)CC1)C(=O)Nc1ccccc1F (configuration not stated)	–	5.99%
CCOc1ccccc1CNC(=O)Nc1cn(CC(C)C)c(=O)c2ccccc12	–	-7.64%
CC(C)C(NC(=O)c1ccc(Cl)cc1)C(=O)O (configuration not stated)	–	-11.7%
COc1cc(NC(=O)c2cc3ccc4cccnc4c3[nH]2)cc(OC)c1OC	–	12.9%
O=C(NC(=S)Nc1ccc(NC(=O)c2cccs2)cc1)c1ccc([N+](=O)[O-])cc1	–	1.64%
COc1ccccc1C(c1nnnn1CC1CCCO1)N1CCN(c2ccccc2)CC1 (configuration not stated)	–	-1.2%
CCc1cc(C(N)=O)c(NC(=O)c2ccc(OC)cc2)s1	–	3.99%
COc1cc(Cn2c(N)c(C(=O)NCc3ccco3)c3nc4ccccc4nc32)cc(OC)c1OC	7.08 µM (active)	–
CCC(C)(C)n1nnnc1C(c1ccc(OC)c(OC)c1)N1CCN(C(=O)c2ccco2)CC1 (configuration not stated)	–	-29.5%
O=C(NCCCO)C(=O)Nc1c2c(nn1-c1ccc(F)cc1)CSC2	–	-26.7%
Cc1ccc(Cn2c(C)nc3c(c2=O)c2nc4ccccc4nc2n3Cc2ccco2)cc1	1.41 µM (active)	–
COc1cccc2sc(N(CCCN(C)C)C(=O)CCS(=O)(=O)c3ccccc3)nc12	2 µM (active)	–
O=C(CC(c1cccs1)N1Cc2ccccc2C1=O)Nc1ccc(F)c(F)c1 (configuration not stated)	–	11.1%
Cc1cc(C)cc(NC(=O)CSc2nc(=O)n(CCN3CCOCC3)c3c2CCC3)c1	–	8.04%
Cc1occc1C(=O)NNC(=S)NCC(C)C	–	-10.8%

Structure (SMILES)	Potency	activity change, negative = inhibition
O=C(COC(=O)[C@H](Cc1ccccc1)NC(=O)c1cccs1)Nc1cc(F)ccc1F	–	2.43%
CC(C)N1C(=O)N(c2ccccc2)C(C)(O)CC1(C)C (configuration not stated)	–	0.967%
NS(=O)(=O)c1ccc(NC(=O)COc2ccc(S(=O)(=O)NC3CCCCC3)cc2)cc1	–	4.88%
COC(=O)c1sccc1NC(=O)c1ccc(Cl)cc1	–	-1.81%
CC(=O)Nc1ccc(CN2CCN(Cc3ccc(F)c(F)c3)C(CCO)C2)cc1 (configuration not stated)	20 µM (active)	–
COC(=O)C(CC(=O)Nc1cc(C)ccc1C)Nc1ccccc1OC (configuration not stated)	–	-24.7%
O=C(CSc1cn(CC(=O)N2CCOCC2)c2ccccc12)Nc1ccccc1	–	11.4%
O=C1CSC2(C(=O)N(Cc3ccccc3)c3ccccc32)N1c1cccc(F)c1 (configuration not stated)	–	0.896%
CC(=O)Oc1cccc(N2C(=O)CC(Nc3ccc(N4CCOCC4)cc3)C2=O)c1 (configuration not stated)	22.4 µM (active)	–
COc1ccc(OC)c(CNC(=O)Cn2nc(C)c3c(C)n(-c4ccccc4)nc3c2=O)c1	–	-0.771%
CCOc1ccc(OCC)c(NC(=O)CN(c2ccc(C)cc2)S(=O)(=O)c2c(C)n[nH]c2C)c1	–	10.6%
O=C(c1ccc(C(F)(F)F)cc1)N1CCC(c2nc(-c3ccc(S(=O)(=O)N4CCCC4)cc3)no2)CC1	–	-0.916%
O=C(C1COc2ccccc2O1)N(Cc1cccnc1)c1nc2c(F)cc(F)cc2s1 (configuration not stated)	–	-3.03%
COc1ccc(C(C)=O)cc1CSc1nc2nc(C)cc(C)n2n1	39.8 µM (active)	–
N#Cc1ccccc1S(=O)(=O)N1CCN(C(=O)c2cc(-c3ccccc3)nn2-c2ccccc2)CC1	–	-1.32%
COc1cc(Cl)c(C)cc1NC(=O)CSc1nnc(-c2cccnc2)n1Cc1ccco1	44.7 µM (active)	–
Cn1cnc([N+](=O)[O-])c1Nc1ccccc1O	–	-2.08%
COc1cc(NS(=O)(=O)c2ccc(NC(=S)NC(=O)c3ccccc3)cc2)nc(OC)n1	20 µM (active)	–
NC(=O)CSc1nc2c(oc3ccccc32)c(=O)n1Cc1ccccc1	–	5.1%
Cc1nnsc1S(=O)(=O)Cc1ccccc1Cl	–	-2.4%
Cc1ccc(OC(=O)CSc2nnc(-c3cccs3)o2)cc1	–	-0.547%
O=S(=O)(NCc1ccccc1)c1ccc(S(=O)(=O)N2CCCC2)cc1	–	-0.62%
